Results from PubChem BioAssay.
The source made the active and inactive calls.

Columns and labels:
Albumin (Bos taurus) = Albumin (Bos taurus) (UniProt P02769); assay: compounds binding labelled BSA control protein – biochemical, small-molecule microarray, Alexa647 label, 635/667 nm fluorescence, artefact control for SMM control protein annotation, profiling panel (AID 1118); details: BSA-A647 binding, fluorescence 635 nm, higher = more signal;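 also: score merges 667 nm emission intensity and signal-to-noise per printed compound spot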
Albumin (Bos taurus), sequence (P02769 whole entry, looked up): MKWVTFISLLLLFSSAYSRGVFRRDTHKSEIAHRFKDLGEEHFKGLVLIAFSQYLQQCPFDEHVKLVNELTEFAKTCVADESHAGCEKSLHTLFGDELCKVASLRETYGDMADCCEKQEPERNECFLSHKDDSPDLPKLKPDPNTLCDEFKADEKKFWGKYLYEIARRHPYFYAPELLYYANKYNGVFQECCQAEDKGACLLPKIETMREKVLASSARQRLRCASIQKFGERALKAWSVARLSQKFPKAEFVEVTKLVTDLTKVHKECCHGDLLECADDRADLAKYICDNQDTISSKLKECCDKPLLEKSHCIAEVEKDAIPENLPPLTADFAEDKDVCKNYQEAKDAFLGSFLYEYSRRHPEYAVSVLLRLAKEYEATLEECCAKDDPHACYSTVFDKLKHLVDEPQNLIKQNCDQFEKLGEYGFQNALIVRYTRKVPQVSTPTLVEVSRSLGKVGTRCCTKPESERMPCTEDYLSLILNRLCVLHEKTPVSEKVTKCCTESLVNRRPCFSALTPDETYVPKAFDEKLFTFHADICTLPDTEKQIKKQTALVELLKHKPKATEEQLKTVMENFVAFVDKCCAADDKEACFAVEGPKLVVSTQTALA

[1] = probe aXIP binding to arrayed compounds – biochemical, NeuroSMM set, 635/667 nm fluorescence, primary screen (AID 1119); details: small-molecule microarray, higher = more signal, called active from +8 up or from −8 down;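 also: probe is the protein aXip251-270 applied at 1 µg/mL to compound-printed slides; binding of probe to printed compounds measured as 667 nm fluorescence plus signal to noise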
[2] = probe aNOTCH3 binding on compound microarray – biochemical, small-molecule microarray, 635/667 nm fluorescence, primary screen (AID 1120); details: higher = more signal;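 also: probe is a biotin-tagged antibody raised against NOTCH3 rather than NOTCH3 protein; score merges spot fluorescence near 667 nm with spot signal to noise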
[3] = probe aNOTCH2 binding on compound microarray – biochemical, small-molecule microarray, 635/667 nm fluorescence, primary screen (AID 1121); details: higher = more signal;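 also: score merges feature fluorescence read at 667 nm with its signal to noise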
[4] = biological target: Carbonic anhydrase 2 (Homo sapiens) (UniProt P00918); assay: compounds binding carbonic anhydrase 2 – biochemical, small-molecule microarray, Alexa647-labelled CAII, profiling panel (AID 1122); details: CAII-A647 binding fluorescence, higher = more signal
[5] = COS7 lysate on small-molecule microarray, probe aHis, 635 nm (AID 1123); details: COS7 cell lysate, fluorescence, higher = more signal;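 also: z-score combines 667nm fluorescence intensity with signal-to-noise per printed compound spot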
[6] = probe aLAP1 signal on lysate-treated microarray – cell lysate, small-molecule microarray, COS7 lysate, primary screen (AID 1124); details: probe aLAP1, fluorescence, higher = more signal;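 also: lysate comes from COS7 cells expressing LAP1 and is applied at 0.3 µg/mL; score merges spot fluorescence near 667 nm with signal-to-noise over triplicate slides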
Sam68 (KHDRBS1) = assay: compounds binding KHDRBS1 protein – biochemical, small-molecule microarray, 635 nm fluorescence, primary screen (AID 1125); details: higher = more signal;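 also: score merges 667 nm channel intensity with signal to noise over triplicate slides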
[7] = system: Chordin-like protein 2 (CHRDL2); assay: compounds binding chordin-like 2 – biochemical, small-molecule microarray, 635 nm fluorescence, primary screen (AID 1126); details: fluorescence 635 nm, higher = more signal;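 also: printed compound slides probed with Chrdl2 protein at 4 µg/mL for 1 h at 4 C; score merges 667 nm emission intensity with signal to noise over three replicate slides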
[8] = biological target: Concanavalin-A (Canavalia ensiformis) (UniProt P02866); assay: compounds binding concanavalin A lectin – biochemical, small-molecule microarray, Alexa647 label, 635 nm, artefact control for SMM control protein annotation, primary screen (AID 1127); details: ConA-A647 binding fluorescence, higher = more signal;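 also: z combines 667 nm emission intensity with signal-to-noise across three replicate slides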
Concanavalin-A (Canavalia ensiformis), sequence (P02866 whole entry, looked up): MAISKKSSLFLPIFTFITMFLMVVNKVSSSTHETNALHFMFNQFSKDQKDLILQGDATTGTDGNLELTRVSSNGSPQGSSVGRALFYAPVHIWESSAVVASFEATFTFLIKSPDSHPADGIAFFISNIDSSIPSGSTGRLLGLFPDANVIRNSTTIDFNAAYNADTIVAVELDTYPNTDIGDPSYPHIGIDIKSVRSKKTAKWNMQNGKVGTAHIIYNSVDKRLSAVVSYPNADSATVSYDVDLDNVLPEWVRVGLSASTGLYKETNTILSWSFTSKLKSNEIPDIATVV

[9] = compounds binding Alexa647 anti-His antibody – biochemical, small-molecule microarray, 635 nm fluorescence, artefact control for SMM control protein annotation, primary screen (AID 1128); details: higher = more signal;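 also: score merges feature fluorescence with signal-to-noise for each printed compound spot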
[10] = system: Human papillomavirus type 1a E7 protein (residues 1-88); assay: HPV1a E7 small-molecule binders, primary screen, biochemical, small-molecule microarray, residues 1-88, 635 nm (AID 1129); details: small-molecule microarray binding, fluorescence 635 nm; higher = more signal
[11] = biological target: Focal adhesion kinase 1 (Homo sapiens) (UniProt Q05397); assay: PTK2 protein binding on printed compound slides – biochemical, small-molecule microarray, 635/667 nm fluorescence, BSA, DTT, primary screen (AID 1130); details: 635 nm fluorescence, higher = more signal;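 also: composite of spot emission at 667 nm and signal to noise over triplicate slides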
Focal adhesion kinase 1 (Homo sapiens), sequence (Q05397 whole entry, looked up): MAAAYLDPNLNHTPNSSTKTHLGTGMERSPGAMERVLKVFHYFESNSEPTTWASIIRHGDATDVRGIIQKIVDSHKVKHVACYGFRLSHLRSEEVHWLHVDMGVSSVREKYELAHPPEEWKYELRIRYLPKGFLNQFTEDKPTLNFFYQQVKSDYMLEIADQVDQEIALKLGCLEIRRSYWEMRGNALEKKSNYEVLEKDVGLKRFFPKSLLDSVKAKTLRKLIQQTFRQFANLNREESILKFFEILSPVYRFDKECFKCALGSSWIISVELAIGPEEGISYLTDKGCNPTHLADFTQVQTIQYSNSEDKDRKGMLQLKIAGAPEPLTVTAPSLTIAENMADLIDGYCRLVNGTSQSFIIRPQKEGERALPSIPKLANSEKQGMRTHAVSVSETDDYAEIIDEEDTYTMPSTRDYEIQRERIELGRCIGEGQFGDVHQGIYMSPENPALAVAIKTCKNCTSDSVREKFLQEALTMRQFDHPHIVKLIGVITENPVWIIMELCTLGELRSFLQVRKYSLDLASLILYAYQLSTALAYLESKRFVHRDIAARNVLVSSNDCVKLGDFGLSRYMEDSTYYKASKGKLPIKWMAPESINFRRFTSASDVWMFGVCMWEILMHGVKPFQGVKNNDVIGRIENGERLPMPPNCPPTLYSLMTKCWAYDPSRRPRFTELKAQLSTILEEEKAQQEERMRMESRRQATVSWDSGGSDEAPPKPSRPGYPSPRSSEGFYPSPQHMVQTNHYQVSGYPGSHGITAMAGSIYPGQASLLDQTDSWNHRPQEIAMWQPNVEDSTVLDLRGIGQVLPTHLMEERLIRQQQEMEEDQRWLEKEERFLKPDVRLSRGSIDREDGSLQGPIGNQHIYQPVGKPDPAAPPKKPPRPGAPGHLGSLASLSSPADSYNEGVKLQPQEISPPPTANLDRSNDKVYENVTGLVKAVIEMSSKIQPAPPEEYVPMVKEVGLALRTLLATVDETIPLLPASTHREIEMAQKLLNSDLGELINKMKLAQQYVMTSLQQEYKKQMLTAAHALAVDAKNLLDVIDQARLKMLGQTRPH

[12] = system: Fibrinogen (Alexa647-labelled); assay: Alexa647-fibrinogen binding to printed small molecules – biochemical, small-molecule microarray, 635/667 nm fluorescence, artefact control for SMM control-protein annotation, profiling panel (AID 1131); details: fibrinogen-A647 binding fluorescence, higher = more signal;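 also: z-score merges 667 nm fluorescence with per-spot signal-to-noise over triplicate slides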
[13] = biological target: Follistatin (Homo sapiens) (UniProt P19883); assay: FST protein binding to printed compounds – biochemical, small-molecule microarray, 635/667 nm fluorescence, primary screen (AID 1132); details: 635 nm fluorescence, higher = more signal
Follistatin (Homo sapiens), sequence (P19883 whole entry, looked up): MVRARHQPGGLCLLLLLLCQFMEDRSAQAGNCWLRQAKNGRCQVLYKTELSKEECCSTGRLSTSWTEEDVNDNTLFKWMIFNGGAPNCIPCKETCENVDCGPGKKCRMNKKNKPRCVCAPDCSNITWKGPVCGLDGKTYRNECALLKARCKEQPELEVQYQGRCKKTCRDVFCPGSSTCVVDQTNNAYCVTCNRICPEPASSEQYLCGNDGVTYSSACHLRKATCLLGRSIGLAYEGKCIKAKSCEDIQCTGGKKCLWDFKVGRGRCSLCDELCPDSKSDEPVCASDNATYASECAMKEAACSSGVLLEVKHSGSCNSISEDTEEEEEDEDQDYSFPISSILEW

[14] = biological target: Fibroblast growth factor 2 (Homo sapiens) (UniProt P09038); assay: basic fibroblast growth factor binding to printed compounds – biochemical, small-molecule microarray, 635/667 nm fluorescence, primary screen (AID 1133); details: FGF2, fluorescence 635/667, higher = more signal
Fibroblast growth factor 2 (Homo sapiens), sequence (P09038 whole entry, looked up): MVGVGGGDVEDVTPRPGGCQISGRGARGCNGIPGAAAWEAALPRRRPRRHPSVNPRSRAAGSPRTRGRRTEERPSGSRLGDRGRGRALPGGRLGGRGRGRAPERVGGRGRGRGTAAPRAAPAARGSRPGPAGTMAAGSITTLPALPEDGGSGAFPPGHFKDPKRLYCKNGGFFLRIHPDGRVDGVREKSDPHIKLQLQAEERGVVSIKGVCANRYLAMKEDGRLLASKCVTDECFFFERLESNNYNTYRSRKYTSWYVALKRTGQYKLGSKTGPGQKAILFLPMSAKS

[15] = JC-1 mitochondrial potential readout, lung cancer cells – cell-based, A549, JC-1 fluorescence, basal, 24 h, 100 nL, profiling panel (AID 1138); details: higher = more signal;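 also: A549 lung adenocarcinoma cells under basal conditions with no added stimulus; test concentration not given here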
Lefty1 = Lefty1 protein binding to printed compounds – biochemical, small-molecule microarray, 635/667 nm fluorescence, primary screen (AID 1139); details: fluorescence 635/667, higher = more signal
[16] = system: wheat germ agglutinin (Triticum aestivum), Alexa647-labelled; assay: Alexa647-WGA lectin binding to printed small molecules – biochemical, small-molecule microarray, 635/667 nm fluorescence, artefact control for SMM control-protein annotation, profiling panel (AID 1140); details: WGA-A647 binding, 635 nm fluorescence, higher = more signal;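 also: score merges 667 nm feature emission with signal to noise over triplicate slides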
[17] = biological target: Luciferin 4-monooxygenase (Photinus pyralis) (UniProt P08659); assay: inhibition of purified Photinus pyralis luciferase – biochemical, luminescence, purified enzyme, 2006 set, primary screen (AID 1141); details: purified firefly luciferase, SteadyGlo luminescence, 30 min; higher = more signal, called active from +8 up or from −8 down;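 also: cell-free assay with purified firefly luciferase at 100 ng per well in PBS; test concentration not given here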
Luciferin 4-monooxygenase (Photinus pyralis), sequence (P08659 whole entry, looked up): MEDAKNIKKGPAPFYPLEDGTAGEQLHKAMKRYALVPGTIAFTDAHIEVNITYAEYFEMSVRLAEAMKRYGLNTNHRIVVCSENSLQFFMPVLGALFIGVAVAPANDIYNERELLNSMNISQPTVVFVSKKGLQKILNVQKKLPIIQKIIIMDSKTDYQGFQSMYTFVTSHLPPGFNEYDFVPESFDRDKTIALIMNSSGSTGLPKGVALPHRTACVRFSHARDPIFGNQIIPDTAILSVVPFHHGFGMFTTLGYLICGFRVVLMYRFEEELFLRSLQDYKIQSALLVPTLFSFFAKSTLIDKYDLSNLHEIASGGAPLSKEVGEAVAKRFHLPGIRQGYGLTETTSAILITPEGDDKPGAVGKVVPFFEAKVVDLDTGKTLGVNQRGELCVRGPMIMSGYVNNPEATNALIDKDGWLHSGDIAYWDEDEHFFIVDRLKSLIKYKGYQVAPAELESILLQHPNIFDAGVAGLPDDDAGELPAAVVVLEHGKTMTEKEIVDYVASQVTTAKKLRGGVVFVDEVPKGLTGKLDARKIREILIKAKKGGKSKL

SMILES | composite z-score (Albumin (Bos taurus)) | composite Z-score [1] | composite z-score [2] | composite z-score [3] | composite z-score [4] | composite z-score [5] | composite z-score [6] | composite z-score (Sam68 (KHDRBS1)) | composite z-score [7] | composite z-score [8] | composite z-score [9] | composite z-score [10] | composite z-score [11] | composite z-score [12] | composite z-score [13] | composite z-score [14] | z-score [15] | composite z-score (Lefty1) | composite z-score [16] | z-score [17]
O=C1N(Cc2ccccc2)c2ccccc2C[C@@]12COC(c1ccc(OCCCO)cc1)=N2 | 0.809 | -0.267 (inactive) | 0.251 | -0.0595 | 0.471 | 2.51 | 0.756 | 1.15 | -0.366 | 0.582 | 1.55 | 1.21 | 0.75 | 0.785 | 1.3 | 0.326 | 0.0331 | -0.319 | 0.98 | -1.92 (inactive)
COc1ccc(CCNC(=O)[C@@H]2c3ccccc3C(=O)N(Cc3ccccc3OC)[C@H]2c2ccc(CO)cc2)cc1 | 0.454 | 0.511 (inactive) | -0.176 | -0.0068 | 0.533 | 1.59 | 0.886 | 1.28 | -0.246 | 0.792 | 1.71 | 1.15 | 0.347 | 0.406 | 0.674 | 1.02 | 0.84 | 0.0605 | 0.655 | 0.256 (inactive)
COc1ccccc1CN1C(=O)c2ccccc2[C@](Cc2ccccc2I)(C(=O)NCC(C)C)[C@@H]1c1ccc(CO)cc1 | -0.133 | 0.688 (inactive) | -0.0693 | -0.0241 | 0.542 | 1.97 | 0.675 | 0.781 | -0.483 | 0.792 | -0.718 | 0.654 | -0.299 | 0.378 | 1.05 | 0.133 | 2.54 | -0.803 | 0.0043 | -1.22 (inactive)
COCCCNC(=O)[C@@]1(CCS(=O)(=O)c2ccccc2)COC(c2ccc(OCCCO)cc2)=N1 | 0.595 | 0.197 (inactive) | 0.567 | 0.0551 | 0.919 | 3.36 | 0.706 | 1.14 | -0.804 | 0.945 | 3.75 | 0.92 | 0.394 | 1.02 | 1.31 | 0.194 | 0.206 | -0.0951 | 1.59 | -0.0482 (inactive)
O=C1O[C@@H](c2ccccc2)[C@@H](c2ccccc2)N2[C@@H](c3ccccc3OCCO)[C@]3(C(=O)Nc4ccc(C#CCCO)cc43)[C@@H](C(=O)NC[C@H](O)c3ccccc3)[C@H]12 | 0.366 | 0.45 (inactive) | 0.307 | 0.255 | 0.557 | 2.25 | 1.31 | 1.28 | 0.454 | 1.12 | 1.32 | 1.25 | 1.06 | 0.847 | 1.27 | 0.835 | -0.928 | 0.831 | 0.891 | 0.808 (inactive)
CC(C)C(=C=CC[C@H](O)c1ccccc1OCCO)C[C@H](O)COCc1ccccc1 | 0.435 | -0.392 (inactive) | -0.122 | -0.172 | 0.736 | 1.08 | 0.565 | 0.24 | -0.163 | 0.377 | 1.12 | -0.141 | -0.27 | -0.513 | -0.0978 | 0.107 | 0.742 | 0.346 | 0.133 | -0.961 (inactive)
COC(=O)[C@@]1(Cc2ccc(F)cc2)[C@H]2c3cc(C(=O)N4CCCC4)n(CCc4ccccn4)c3C[C@H]2CN1C(=O)c1ccccc1 | 0.634 | 0.191 (inactive) | 0.0488 | 0.186 | 0.852 | 2.13 | 0.233 | 0.0315 | -0.163 | 0.222 | 0.272 | 0.786 | 0.754 | 0.97 | -0.227 | -0.418 | 0.622 | -1.03 | 1.01 | 0.458 (inactive)
C=CCNC(=O)[C@H]1[C@@H]2C(=O)O[C@@H](c3ccccc3)[C@@H](c3ccccc3)N2[C@@H](c2ccc(OCCO)cc2)[C@]12C(=O)Nc1ccc(C#CC3(O)CCCCCC3)cc12 | 0.483 | 0.238 (inactive) | 0.257 | 0.0111 | 0.184 | 1.29 | 1.09 | 1.34 | 0.721 | 1.13 | 1.26 | 1.18 | 0.358 | 0.932 | 1.14 | 1.13 | 0.38 | 1.3 | 0.651 | -1.96 (inactive)
CN1C(=O)C2C=CC(C(O)c3ccc(-c4ccccc4)s3)N(NC(=O)OC(C)(C)C)C2C1=O (stereo not given) | 0.886 | 0.43 (inactive) | 0.435 | 0.164 | 0.689 | 1.65 | 0.714 | 1.23 | 0.0094 | 0.996 | 0.847 | 1.14 | 0.154 | 1.04 | 0.807 | 0.498 | 0.237 | -0.0773 | 0.904 | 0.626 (inactive)
CC(C)c1nc2cc(Br)ccc2c(=O)o1 | 0.915 | 0.19 (inactive) | 0.0493 | -0.0424 | 0.738 | 0.92 | 0.0912 | 0.711 | -0.552 | 1.09 | 0.405 | 0.854 | 0.224 | 0.871 | 0.296 | -0.357 | 0.48 | -0.0283 | 0.834 | 0.672 (inactive)
O=C1C=C(c2ccccc2)C(=O)C2=C1CC([C@H]1Oc3ccccc3S(=O)(=O)N3CCC[C@@H]13)=CC2 | 0.0895 | 0.506 (inactive) | -0.0918 | -0.0485 | -0.248 | -0.227 | -0.247 | 0.13 | 0.121 | 0.0457 | -0.105 | 0.154 | -0.263 | -0.472 | 0.316 | 0.669 | -1.32 | 0.132 | 0.145 | -1.49 (inactive)
